This is an account of results in PubChem BioAssay (NCATS).

The structures appear in SMILES notation. Several values for one entry are separate records, joined by “and”; a condition that tells them apart may be missing. Identical values can stand only once. A number with no mark means an inactive call. Inconclusive results are not listed. Activity calls are given as the source filed them. Unless noted, calls come from the whole dose curve; as a rule, active = well fitted curve in the direction sought with a large enough effect; inconclusive = small, poorly fitted or top-dose-only effect, or another doubt; inactive = no such curve, though single readings can be large; an effect the other way counts as inactive or inconclusive. Where only a bound is given, the exact number is not on record here.

The nature of assay [1]: Cell Viability - HepG2 (AID 433; calls by dose curve;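 note: potency is the fitted concentration of half-maximal effect; cells exposed to compound for 40 hours; potency for ATP loss meaning cytotoxicity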). The following applies: qHTS. The procedure, abridged: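 In this qHTS format, a 40 h, 37 °C compound incubation of HepG2 cells in complete medium precedes a 20 min CellTiter-Glo step at room temperature. Tamoxifen and doxorubicin serve as positive controls; Hill-equation fits yield AC50.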
Assay [2] is described as follows: Cell Viability - MRC5 (AID 434; calls by dose curve;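 note: potency is the fitted concentration of half-maximal effect; cells exposed to compound for 40 hours at 37 °C; potency reflects cytotoxicity seen as loss of intracellular ATP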). Particulars: MRC5 lung fibroblast viability, qHTS. The method in brief: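 ATP luminescence read-out (CellTiter-Glo, 20 min RT) after 40 hr, 37 °C compound exposure of 1500 MRC5 cells/well. Data normalized to DMSO (basal) and 100 uM tamoxifen (100% inhibition); AC50 from standard Hill equation.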
For orientation: In qHTS, concentration-response curves come from the screen itself.

Assay [3] concerns the target Mitogen-activated protein kinase 10 (Mus musculus) (UniProt Q61831). In words: JNK3 AlphaScreen Assay (AID 530; active = well fitted curve in either direction with a large enough effect, not every such curve was filed as active;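 note: kinase came from lysate of stimulated human HepG2 cells; signal reports phosphorylation of biotinylated GST-cJun 1-79 at Ser73 with 10 µM ATP; % is set by controls: 0 for no effect and ±100 for the full control effect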). Particulars: JNK3 lysate, c-Jun phosphorylation; series mostly up to 57.1 µM. The method in brief: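 HepG2 lysate (IL-1b/TNFa pre-activated) + biotin-GST-cJun 1-79 + anti-pSer73 cJun; cpd titration, 15 min RT; ATP 10 uM start; Tris pH 7.6, MgCl2, DTT, vanadate; beads in EDTA buffer; AlphaScreen.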

Assay [4] is described as follows: Cell Viability - Mesenchymal (AID 546).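 Note: cells exposed to compound for 40 hours before reading.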 The following applies: mesenchymal cells viability, qHTS; series mostly up to 91.7 µM. The method in brief: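 Human renal mesenchymal cells (glomerulus-derived), 1000 cells/well, 5 hr 37 °C pre-incubation; compound 40 hr, 37 °C; CellTiter-Glo, 20 min RT; luminescence; AC50 via Hill equation.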
The nature of assay [5]: Cellular Toxicity (caspase-3) HUV-EC-C (AID 656). The following applies: HUV-EC-C cells, caspase-3 activation (apoptosis), vehicle = 0, 100 µM tamoxifen = 100%; series mostly up to 92.2 µM. The procedure, abridged:
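Concentration-dependent caspase 3/7 induction was assessed in HUV-EC-C cells exposed for 16 hours. Data scaled between DMSO and tamoxifen (100 uM) controls.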

Assay [6] can be described thus: Cellular Toxicity (caspase-3) SK-N-SH (AID 661).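 Note: 0% = DMSO basal and 100% = 10 µM staurosporine.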 The following applies: SK-N-SH caspase-3 activation, qHTS; series mostly up to 91.7 µM. The method in brief: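 Luminescent Caspase-Glo 3/7 read-out after 16 hr compound exposure of SK-N-SH neuroblastoma cells at 37 °C. Signal increase normalized to DMSO (basal) and 10 uM staurosporine (100%); AC50 from Hill equation fits of qHTS concentration-response data.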

Assay [7] in a line: Cellular Toxicity (caspase-3) H-4-II-E (AID 663).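 Note: cells exposed to compound for 16 hr before readout.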 Particulars: H-4-II-E rat hepatoma; Potency: caspase-3 activation; series mostly up to 92.2 µM. The procedure, abridged: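 H-4-II-E rat hepatoma, 1500 cells/well, 5 hr settle at 37 °C; compound 16 hr, 37 °C, complete medium; Caspase-Glo 3/7, 20 min RT; luminescence. DMSO = 0%, 100 uM tamoxifen = 100%; Hill-equation AC50.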
A short description of assay [8]: MultiTox-Fluor Cytotoxicity Assay - LYMP1-002 - Dead Cells (AID 960).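 Note: 0% = DMSO and 100% = tetraoctylammonium bromide; nearly all actives have a fitted effect of over 60% in size.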 Particulars: LYMP1-002 lymphoblastoid cells, dead-cell protease fluorescence; series mostly up to 46.1 µM. The method in brief: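 Readout: fluorescence at 485/520 from cell-impermeant bis-AAF-R110 cleaved by proteases leaking from damaged cells. LYMP1-002 lymphoblastoid line, 16 hr compound treatment at 37 C, concentration-response in qHTS format; Hill-equation AC50 values.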

A short description of assay [9]: MultiTox-Fluor Cytotoxicity Assay - LYMP1-003 - Live Cells (AID 962).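 Note: cells exposed to compound for 16 hours at 37 °C; 0% = DMSO only and full loss = 92 µM tetraoctylammonium bromide; cytotoxic hits lower the live-cell protease signal.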 The following applies: LYMP1-003 lymphoblastoid cells, MultiTox-Fluor live-cell protease fluorescence; series mostly up to 92.2 µM. The procedure, abridged: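 Readout: live-cell fluorescence (Ex/Em=405/510) from GF-AFC cleavage after 60 min MultiTox-Fluor reagent at room temperature. Lymphoblastoid LYMP1-003 cells, 16 hr compound treatment, 37 C. Concentration-response fitted to standard Hill equation for AC50.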

A short description of assay [10]: Cell Viability - LYMP2-021 (AID 974).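 Note: compound exposure lasts 24 hours at 37 °C; nearly all actives have a fitted effect of over 55% in size.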 Note: potency is the fitted concentration of half-maximal effect. The following applies: LYMP2-021 lymphoblastoid cells viability; series mostly up to 92.2 µM. The method in brief: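 ATP luminescence (CellTiter-Glo, 30 min RT) after 24 h compound exposure at 37 C; 2500 human lymphoblastoid cells/well, 5 h settle beforehand. Cytotoxicity = concentration-dependent ATP drop, AC50 by Hill fit.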

The nature of assay [11]: Cell Viability - LYMP2-023 (AID 975). Note: nearly all actives have a fitted effect of over 55% in size. Note: potency is the fitted concentration of half-maximal effect. Particulars: LYMP2-023 lymphoblastoid cell viability; series mostly up to 92.2 µM. The procedure, abridged: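 CellTiter-Glo luminescence after 30 min at room temperature; decrease in intracellular ATP reflects toxicity. Cells: human lymphoblastoid line, 2500/well, 24 hr compound exposure at 37 C. AC50 fitted to standard Hill equation from concentration-response.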

Assay [12] in a line: Cell Viability - LYMP2-007 (AID 979).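 Note: cells exposed to compound for 24 h before reading; nearly all actives have a fitted effect of over 60% in size.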 Note: potency is the fitted concentration of half-maximal effect. Particulars: LYMP2-007 lymphoblastoid cell viability; series mostly up to 92.2 µM. The method in brief:
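qHTS cytotoxicity: 2500 cells/well, 5 hr 37 C settle, compound 24 hr 37 C, CellTiter-Glo 30 min RT, luminescence. Decrease in ATP = toxicity. AC50 by standard Hill equation; tetraoctylammonium bromide positive control.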

The target in assay [13] is Thyroid hormone receptor beta (Homo sapiens) (UniProt P10828). As to the kind of experiment: qHTS assay for small molecule agonists of thyroid hormone receptor beta signaling (AID 588545; calls by dose curve;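 note: 0% = DMSO only and 100% = 10 nM T3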). Particulars: TR-UAS-bla GripTite HEK 293, beta-lactamase ratio, agonist mode, 18 h; series mostly up to 76.7 µM. The procedure, abridged:
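Compounds were tested as agonists in TR-UAS-bla-GripTite HEK 293 cells. After 18 hrs at 37 C, CCF4 substrate was added and fluorescence read after 2 hrs at room temperature.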

Assay [14] has the same target. In words: qHTS assay for small molecule antagonists of thyroid hormone receptor beta signaling (AID 588547; active = well fitted inhibition curve with a large enough effect in the signal ratio, with a control signal flat, not every such curve was filed as active; the % refers to the signal ratio;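 note: cells stimulated with 0.4 nM T3 agonist during compound exposure; % is set by controls: 0 for no effect and ±100 for the full control effect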). The following applies: TR-UAS-bla HEK293, beta-lactamase ratio, antagonist mode, 18 h. The method in brief:
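TR-UAS-bla GripTite HEK293 cells in 2% charcoal/dextran FBS medium; compounds 0.59 nM to 92 uM with T3 at 0.4nM final, 18 h at 37 C. Beta-lactamase read by CCF4 fluorescence (460/530 nm); Hill fits gave IC50 and efficacy.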

The target in assay [15] is Nuclear receptor subfamily 1 group I member 2 (Rattus norvegicus) (UniProt Q9R1A7). In words: qHTS assay for small molecule activators of the rat pregnane X receptor (rPXR) signaling pathway (AID 651751; call rule not given here; note: 0% is about no effect). The following applies: rPXR reporter cells, luciferase (One-Glo), 24 h.
Assay [16] is described as follows: Cell Viability - LYMP2-006 (AID 978). Note: % is set by controls: 0 for no effect and ±100 for the full control effect; nearly all actives have a fitted effect of over 60% in size. Particulars: LYMP2-006 lymphoblastoid cell viability, qHTS; series mostly up to 92.2 µM. The procedure, abridged: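 In this cytotoxicity screen, the human lymphoblastoid line grew in complete medium with test compounds for 24 hr at 37 C. Cellular ATP served as the viability signal.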
Assay [17] addresses Vitamin D3 receptor (Homo sapiens) (UniProt P11473). In words: qHTS assay for small molecule antagonists of vitamin D receptor signaling (AID 588541; calls by dose curve;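 note: receptor activated by calcitriol during compound treatment; % is set by controls: 0 for no effect and ±100 for the full control effect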). The following applies: HEK293T VDR-UAS-bla, beta-lactamase ratio, antagonist mode; series mostly up to 76.7 µM. The method in brief:
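VDR-UAS-bla HEK293T cells in 2% charcoal-stripped FBS were stimulated with 1-alpha,25-dihydroxyvitamin D3 (3 nM final) plus compound for 16 h at 37 C. The beta-lactamase CCF4 readout was normalized to 50 nM agonist and DMSO, and Hill fits gave IC50.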

Assay [18] has as its target Retinoic acid receptor RXR-alpha (Homo sapiens) (UniProt P19793). In words: qHTS assay for small molecule agonists of retinoid X receptor alpha signaling (AID 588544; calls by dose curve;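 note: 0% = DMSO basal wells and 100% = reference agonist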). The following applies: HEK293T RXRa-UAS-bla, beta-lactamase reporter, 18 h; series mostly up to 76.7 µM.
Assay [19] in a line: qHTS assay for small molecule activators of the human pregnane X receptor (PXR) signaling pathway (AID 720659; call rule not given here; note: 0% is about no effect). The following applies: DPX-2 HepG2 CYP3A4-luciferase, 24 h; series mostly up to 92.3 µM.
A short description of assay [20]: Cell Viability - LYMP2-005 (AID 967).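 Note: plate controls were DMSO only for no effect and 92 µM tetraoctylammonium bromide control for full effect.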 The following applies: LYMP2-005 lymphoblastoid cell viability; series mostly up to 92.2 µM. The procedure, abridged: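 Luciferase-based ATP quantitation served as the viability measure in human lymphoblastoid LYMP2-005 cells exposed to test compounds for 24 h at 37 C in complete culture medium. Potency (AC50) was obtained by fitting concentration-response curves with the Hill equation.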

Sequence of Vitamin D3 receptor (Homo sapiens) (P11473 whole entry, looked up): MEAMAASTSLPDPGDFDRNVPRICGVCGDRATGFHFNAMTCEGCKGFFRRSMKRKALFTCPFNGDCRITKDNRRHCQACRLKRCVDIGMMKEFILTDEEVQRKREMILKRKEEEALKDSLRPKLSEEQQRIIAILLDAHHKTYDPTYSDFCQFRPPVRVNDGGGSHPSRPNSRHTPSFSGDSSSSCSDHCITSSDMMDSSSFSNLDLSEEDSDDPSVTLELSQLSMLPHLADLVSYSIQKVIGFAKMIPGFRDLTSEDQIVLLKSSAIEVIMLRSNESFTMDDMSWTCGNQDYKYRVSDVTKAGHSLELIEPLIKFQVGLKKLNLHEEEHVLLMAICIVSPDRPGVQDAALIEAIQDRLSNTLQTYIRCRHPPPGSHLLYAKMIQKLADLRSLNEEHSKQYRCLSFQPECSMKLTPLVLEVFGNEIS
Sequence of Retinoic acid receptor RXR-alpha (Homo sapiens) (P19793 whole entry, looked up): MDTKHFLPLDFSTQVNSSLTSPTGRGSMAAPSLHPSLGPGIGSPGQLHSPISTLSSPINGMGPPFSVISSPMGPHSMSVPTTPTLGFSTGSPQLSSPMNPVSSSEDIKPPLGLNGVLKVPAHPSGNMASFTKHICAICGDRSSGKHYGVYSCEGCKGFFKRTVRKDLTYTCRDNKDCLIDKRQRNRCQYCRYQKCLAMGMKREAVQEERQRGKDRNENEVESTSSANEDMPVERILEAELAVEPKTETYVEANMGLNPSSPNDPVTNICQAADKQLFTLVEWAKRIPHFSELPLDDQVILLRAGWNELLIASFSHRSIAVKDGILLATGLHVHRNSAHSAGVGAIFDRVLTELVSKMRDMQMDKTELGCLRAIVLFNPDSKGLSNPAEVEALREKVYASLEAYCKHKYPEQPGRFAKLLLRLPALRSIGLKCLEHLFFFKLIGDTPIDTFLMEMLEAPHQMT
Sequence of Nuclear receptor subfamily 1 group I member 2 (Rattus norvegicus) (Q9R1A7 whole entry, looked up): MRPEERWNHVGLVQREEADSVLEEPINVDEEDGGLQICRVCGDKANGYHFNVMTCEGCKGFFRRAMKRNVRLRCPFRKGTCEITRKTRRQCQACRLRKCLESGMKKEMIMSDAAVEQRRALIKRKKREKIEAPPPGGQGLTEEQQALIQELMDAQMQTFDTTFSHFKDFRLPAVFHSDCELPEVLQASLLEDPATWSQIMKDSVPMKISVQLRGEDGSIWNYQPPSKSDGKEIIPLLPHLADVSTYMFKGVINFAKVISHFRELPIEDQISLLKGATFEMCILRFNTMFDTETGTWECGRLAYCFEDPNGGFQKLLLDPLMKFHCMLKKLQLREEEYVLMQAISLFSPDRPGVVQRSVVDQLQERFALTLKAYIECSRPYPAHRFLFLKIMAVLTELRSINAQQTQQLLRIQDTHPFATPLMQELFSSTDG
Sequence of Thyroid hormone receptor beta (Homo sapiens) (P10828 whole entry, looked up): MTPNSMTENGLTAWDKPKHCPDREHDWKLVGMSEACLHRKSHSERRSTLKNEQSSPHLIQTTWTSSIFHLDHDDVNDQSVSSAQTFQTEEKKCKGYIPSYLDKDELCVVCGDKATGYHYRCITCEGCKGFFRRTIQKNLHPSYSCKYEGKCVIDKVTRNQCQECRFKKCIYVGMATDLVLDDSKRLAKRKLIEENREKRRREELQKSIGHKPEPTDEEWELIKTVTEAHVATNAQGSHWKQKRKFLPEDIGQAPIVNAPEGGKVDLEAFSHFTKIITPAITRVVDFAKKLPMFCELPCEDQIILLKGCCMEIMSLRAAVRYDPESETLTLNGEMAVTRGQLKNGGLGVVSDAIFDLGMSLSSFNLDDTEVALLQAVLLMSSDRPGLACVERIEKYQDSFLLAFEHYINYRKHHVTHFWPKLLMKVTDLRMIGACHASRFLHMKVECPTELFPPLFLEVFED

Take `OC[P+](CO)(CO)CO`: the Potency in [1] is greater than 92 µM; in assay [2], greater than 92 µM; in [10], 12.6 µM (active); in [11], 25.1 µM (active); in assay [12], 15.8 µM (active). Besides, the Potency result in assay [3], in assay [4], in assay [6], in assay [7], in assay [8] and in [13] was “inactive” in each case. Also, the molecule was called inactive in assay [5] and in assay [9]. The activity change % (negative = inhibition) in assay [14] is -18.1% and -15.5%. Further, the max response in assay [15] was -2.2% and -0.448%.
On to `CCCCCc1cc(O)cc(O)c1`, for which the Potency in assay [1] and in [2] was greater than 92 µM throughout. Moreover, the Potency result in assay [3], in assay [4], in assay [7], in [11], in [16] and in assay [13] was “inactive” in each case. The result in assay [5], in assay [9], in [17], in [18] and in assay [19] was inactive. For the same molecule, the activity change % (negative = inhibition) in [14] is -2.41%. Also, in [15], the max response is -1.86%.
In the case of `C/C=C/C=O`, the Potency in [1] and in assay [2] was greater than 92 µM each time. Besides, the Potency entry in assay [3], in [4], in assay [6], in assay [7], in assay [8] and in [20] was “inactive” in each case. Moreover, the Potency result in [10], in assay [11], in assay [16], in assay [12] and in assay [13] was “inactive” each time. Besides, the result in assay [5], in assay [9], in [17] and in [19] was inactive. In addition, the activity change % (negative = inhibition) in [14] is -1.85%. For the same molecule, the max response in assay [15] is 18.2%.
With `Nc1c(Cl)cc([N+](=O)[O-])cc1Cl`, the Potency in assay [1] and in assay [2] was greater than 92 µM throughout. Also, the Potency result in assay [3], in [4], in [6], in assay [7], in [8] and in assay [20] was “inactive” each time. Further, the Potency entry in assay [10], in assay [11], in assay [16], in assay [12] and in [13] was “inactive” in each case. For the same molecule, the outcome in assay [5], in assay [9], in [17], in assay [18] and in assay [19] was inactive. Moreover, the activity change % (negative = inhibition) in assay [14] is 16.2% and 3.97%.
In the case of `ClC=CCl`, the Potency in assay [1] and in assay [2] was greater than 92 µM throughout. Also, the Potency entry in assay [3], in assay [6], in assay [7], in assay [8], in assay [10] and in assay [11] was “inactive” in each case. The Potency entry in assay [16] and in assay [13] was “inactive” each time. Further, the call in [9], in assay [17], in assay [18] and in assay [19] was inactive. Moreover, the activity change % (negative = inhibition) in [14] is -5.48%. Moreover, the max response in assay [15] is -4.21%.
Regarding `Clc1cccc2ccccc12`, the Potency in assay [1] and in [2] was greater than 92 µM in each case. For the same molecule, the Potency result in assay [3], in assay [6], in [7], in assay [8], in [20] and in assay [10] was “inactive” in each case. In addition, the Potency entry in assay [11], in assay [16], in assay [12] and in assay [13] was “inactive” in each case. In addition, the molecule was called inactive in [5], in [9], in [17], in [18] and in assay [19]. For the same molecule, the activity change % (negative = inhibition) in [14] was -4.95%. In [15], the max response was 3.21%.
Turning to `CC1CC(=O)O1` (stereo not given), the Potency in assay [1] and in assay [2] was greater than 92 µM throughout. Further, the Potency entry in [4], in assay [6], in assay [7], in assay [8], in [20] and in assay [10] was “inactive” each time. Further, the Potency result in [11], in assay [16] and in [13] was “inactive” in each case. The outcome in [5], in assay [9], in assay [17], in assay [18] and in assay [19] was inactive. In assay [15], the max response is 0.366%.
